Molecules are shown by their SMILES. Structures can show the parent of a compound that is named as a salt. ± gives the uncertainty stated by the source.

In the assay the test system is NCC-MFS5-C1. In words: cell viability relative to DMSO control; higher = less growth inhibition. The following applies: 10 µM; treatment time: 3 days. The procedure:
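NCC-MFS5-C1 myxofibrosarcoma cells (1x10^4 per well, 384-well) were treated on day 2 with 10 µM of each drug. On day 5, viability was read by CCK-8 absorbance at 450 nm and normalised to the DMSO control (%), n = 2.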
A word on the cell viability: it is a read-out of living cells in per cent, often relative to untreated cells. For `Cc1ccc(NC(=O)c2ccc(CN3CCN(C)CC3)cc2)cc1Nc1nccc(-c2cccnc2)n1` [Imatinib Mesylate (STI571)], the cell viability came to 69.6 ± 1.4%.
For the molecule `CO[C@H]1C[C@@H]2CC[C@@H](C)[C@@](O)(O2)C(=O)C(=O)N2CCCC[C@H]2C(=O)O[C@H]([C@H](C)C[C@@H]2CC[C@@H](OC(=O)C(C)(CO)CO)[C@H](OC)C2)CC(=O)[C@H](C)/C=C(\C)[C@@H](O)[C@@H](OC)C(=O)[C@H](C)C[C@H](C)/C=C/C=C/C=C/1C`, the cell viability was determined as 52.2 ± 7.9%.
Next, `C#Cc1cccc(Nc2ncnc3cc(OCCOC)c(OCCOC)cc23)c1` [Erlotinib]: 81.7 ± 5.8%; `Cc1cn(-c2cc(NC(=O)c3ccc(C)c(Nc4nccc(-c5cccnc5)n4)c3)cc(C(F)(F)F)c2)cn1` [Nilotinib (AMN-107)]: 57.2 ± 3.6%; `CN(C)/N=N/c1[nH]cnc1C(N)=O` [Dacarbazine]: 82 ± 1.7%.
Next, `N#CC[C@H](C1CCCC1)n1cc(-c2ncnc3[nH]ccc23)cn1`: 66.2 ± 4.7%; `COc1cc2nccc(Oc3ccc(NC(=O)C4(C(=O)Nc5ccc(F)cc5)CC4)cc3)c2cc1OC` [Cabozantinib malate (XL184)]: 67.2 ± 21%; `Cc1c2oc3c(C)ccc(C(=O)N[C@@H]4C(=O)N[C@H](C(C)C)C(=O)N5CCC[C@H]5C(=O)N(C)CC(=O)N(C)[C@@H](C(C)C)C(=O)O[C@@H]4C)c3nc-2c(C(=O)N[C@@H]2C(=O)N[C@H](C(C)C)C(=O)N3CCC[C@H]3C(=O)N(C)CC(=O)N(C)[C@@H](C(C)C)C(=O)O[C@@H]2C)c(N)c1=O` [Actinomycin D]: 40.2 ± 2.1%.
As to `CNC(=O)c1cc(Oc2ccc(NC(=O)Nc3ccc(Cl)c(C(F)(F)F)c3)cc2)ccn1` [Sorafenib Tosylate], the cell viability is 45.3 ± 1.9%.
The value for `CC(C)(C#N)c1cc(Cn2cncn2)cc(C(C)(C)C#N)c1` [Anastrozole] was 83.5 ± 5.1%; that for `COc1cc2nccc(Oc3ccc(NC(=O)Nc4cc(C)on4)c(Cl)c3)c2cc1OC` [Tivozanib (AV-951)] was 59.7 ± 2.6%.
The value for `COc1cc2ncnc(Nc3ccc(F)c(Cl)c3)c2cc1OCCCN1CCOCC1` [Gefitinib(ZD1839)] was 95.1 ± 3.7%; that for `N#Cc1ccc(C(c2ccc(C#N)cc2)n2cncn2)cc1` [Letrozole] was 92.3 ± 6.4%.
The value for `Fc1ccc(C(c2ccc(F)cc2)N2CCN(C/C=C/c3ccccc3)CC2)cc1` [Flunarizine 2HCl] was 114 ± 12%.
Turning to `C=CC[C@@H]1/C=C(\C)C[C@H](C)C[C@H](OC)[C@H]2O[C@@](O)(C(=O)C(=O)N3CCCC[C@H]3C(=O)O[C@H](/C(C)=C/[C@@H]3CC[C@@H](O)[C@H](OC)C3)[C@H](C)[C@@H](O)CC1=O)[C@H](C)C[C@@H]2OC` [Tacrolimus (FK506)], the cell viability was determined as 93.7 ± 7.5%.
The value for `CNC[C@H](O)c1ccc(O)c(O)c1` [Epinephrine Bitartrate] was 106 ± 5.9%; that for `CC[C@H](Nc1ncnc2[nH]cnc12)c1nc2cccc(F)c2c(=O)n1-c1ccccc1` [CAL-101 (Idelalisib, GS-1101)] was 72.3 ± 6.2%.
The value for `C#CCC(Cc1cnc2nc(N)nc(N)c2n1)c1ccc(C(=O)N[C@@H](CCC(=O)O)C(=O)O)cc1` (stereo not given in full) [Pralatrexate] was 85 ± 4.1%; that for `CC(=O)O[C@@]12CO[C@@H]1C[C@H](O)[C@@]1(C)C(=O)[C@H](O)C3=C(C)[C@@H](OC(=O)[C@H](O)[C@@H](NC(=O)OC(C)(C)C)c4ccccc4)C[C@@](O)([C@@H](OC(=O)c4ccccc4)[C@H]21)C3(C)C` [Docetaxel] was 67 ± 2.2%; that for `O=S(=O)(O)CCS` [Mesna] was 76.99 ± 0.32%.
The value for `CO[C@H](C(=O)[C@@H](O)[C@@H](C)O)[C@@H]1Cc2cc3cc(O[C@H]4C[C@@H](O[C@H]5C[C@@H](O)[C@H](O)[C@@H](C)O5)[C@H](O)[C@@H](C)O4)c(C)c(O)c3c(O)c2C(=O)[C@H]1O[C@H]1C[C@@H](O[C@H]2C[C@@H](O[C@H]3C[C@](C)(O)[C@H](O)[C@@H](C)O3)[C@H](O)[C@@H](C)O2)[C@H](O)[C@@H](C)O1` [Mithramycin A] was 97.4 ± 4%.
Consider `CC(C)C(=O)Nc1ccc([N+](=O)[O-])c(C(F)(F)F)c1` [Flutamide], for which the cell viability was 78.3 ± 6%.
`COc1cc2nccc(Oc3ccc(NC(=O)NC4CC4)c(Cl)c3)c2cc1C(N)=O` [Lenvatinib (E7080)]: the cell viability was determined as 75.4 ± 0.93%.
Turning to `CCCS(=O)(=O)Nc1ccc(F)c(C(=O)c2c[nH]c3ncc(-c4ccc(Cl)cc4)cc23)c1F` [Vemurafenib (PLX4032, RG7204)], the cell viability stood at 76 ± 3.5%.
The value for `CN(C)C/C=C/C(=O)Nc1cc2c(Nc3ccc(F)c(Cl)c3)ncnc2cc1O[C@H]1CCOC1` [Afatinib (BIBW2992)] was 9.65 ± 4.3%.
Next, `CC1=C(CC(=O)O)c2cc(F)ccc2/C1=C\c1ccc([S+](C)[O-])cc1` (stereo not given) [Sulindac]: 103.76 ± 0.032%.
The value for `CC/C(=C(/CC)c1ccc(O)cc1)c1ccc(O)cc1` [Diethylstilbestrol] was 87.8 ± 22%; that for `Nc1cc(C(Cl)=C(Cl)Cl)c(S(N)(=O)=O)cc1S(N)(=O)=O` [Clorsulon] was 89.3 ± 2.4%; that for `COc1cc2c(cc1O)CC[C@@H]1[C@@H]2CC[C@]2(C)[C@@H](O)CC[C@@H]12` [2-Methoxyestradiol (2-MeOE2)] was 57.5 ± 7.6%.
Consider `CC[C@@]1(O)C(=O)OCc2c1cc1n(c2=O)Cc2cc3c(CN(C)C)c(O)ccc3nc2-1` [Topotecan HCl], for which the cell viability was 33.3 ± 5.3%.
Turning to `CO[C@H]1O[C@@H]2O[C@@]3(C)CC[C@H]4[C@H](C)CC[C@@H]([C@H]1C)[C@@]24OO3` [Artemether], the cell viability is 91.2 ± 4.8%.
Next, `COc1cc2c(Oc3ccc4[nH]c(C)cc4c3F)ncnc2cc1OCCCN1CCCC1` [Cediranib (AZD2171)]: -0.717 ± 0.35%.
`Cc1ccc(NC(=O)c2ccc(CN3CC[C@H](N(C)C)C3)c(C(F)(F)F)c2)cc1Nc1nccc(-c2cncnc2)n1` [Bafetinib (INNO-406)]: the cell viability stood at 2.79 ± 1.9%.
The value for `Cc1nc(Nc2ncc(C(=O)Nc3c(C)cccc3Cl)s2)cc(N2CCN(CCO)CC2)n1` [Dasatinib] was 55.3 ± 5.5%; that for `NCC(=O)CCC(=O)O` [5-Aminolevulinic acid HCl] was 85.7 ± 2.2%.
Take `COc1ccc2[nH]c([S@@+]([O-])Cc3ncc(C)c(OC)c3C)nc2c1` [Esomeprazole Sodium]: the cell viability was 74.6 ± 1.4%.
The value for `COc1cccc2c1C(=O)c1c(O)c3c(c(O)c1C2=O)C[C@@](O)(C(C)=O)C[C@@H]3O[C@H]1C[C@H](N)[C@H](O)[C@H](C)O1` [Daunorubicin HCl] was 14.4 ± 6.7%; that for `CN1CCN(CCOc2cc(OC3CCOCC3)c3c(Nc4c(Cl)ccc5c4OCO5)ncnc3c2)CC1` [Saracatinib (AZD0530)] was 62.8 ± 3.8%; that for `CCc1c2c(nc3ccc(OC(=O)N4CCC(N5CCCCC5)CC4)cc13)-c1cc3c(c(=O)n1C2)COC(=O)[C@]3(O)CC` [Irinotecan HCl Trihydrate] was 64.1 ± 2.3%.
Take `C#Cc1cccc(Nc2ncnc3cc(OCCOC)c(OCCO)cc23)c1`: the cell viability worked out at 92.2 ± 1.8%.

The values above are taken from the supplement of paper PMC8773631.
